Data on 10 compounds can be found in PubChem BioAssay (Tox21).

Molecules are shown by their SMILES. “And” between values parts separate entries of the source, which are not always exact repeats. Identical values can stand only once. Inconclusive results are not listed. A structure can be active in one record and inactive in another. The source made the active and inactive calls. Unless noted, calls come from the whole dose curve; as a rule, active = well fitted curve in the direction sought with a large enough effect in the repeat runs; inconclusive = weak or mixed curves; inactive = no such curve, though single readings can be large; an effect the other way counts as inactive or inconclusive.

A short description of assay [1]: qHTS assay to identify small molecule agonists of the vitamin D receptor (VDR) signaling pathway - cell viability counter screen (AID 743224). Note: nearly all actives have a fitted effect of over 50% in size. A digest of the protocol:
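Compounds were pin-transferred onto VDR-bla cells plated 4 h earlier; following 16 h incubation at 37C, cell viability was quantified by CellTiter-Glo luminescence after 30 min at room temperature.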

The nature of assay [2]: qHTS assay to identify small molecule agonists of the NFkB signaling pathway (AID 1159509; active = well fitted curve in the direction sought with a large enough effect in the signal ratio in the repeat runs, not every such curve was filed as active; the % refers to the signal ratio). The gist of the method:
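Agonist activity was read as beta-lactamase-driven FRET change (460 and 530 nm emission, 405 nm excitation) following 1.5 hr substrate loading at room temperature. Beforehand, ME-180 NFkB-bla reporter cells were treated with compounds for 5 hr at 37 C.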

A short description of assay [3]: qHTS assay to identify small molecule agonists of the NFkB signaling pathway - cell viability counter screen (AID 1159515; calls by dose curve; note: nearly all actives have a fitted effect of over 55% in size). A digest of the protocol: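 Parallel cytotoxicity counter screen in ME-180 cells carrying an NFkB-response-element beta-lactamase reporter, 2,000 cells/well. Compound exposure lasted 5 hr at 37 C, 5% CO2. Cell viability was quantified by CellTiter-Glo luminescence.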
On the technique in general: Quantitative high-throughput screening tests each substance at several concentrations.

Assay [4] in a line: qHTS assay to identify small molecule agonists of the endoplasmic reticulum stress response signaling pathway (AID 1159516; active = well fitted activation curve with a large enough effect in the signal ratio in the repeat runs, not every such curve was filed as active; the % refers to the signal ratio). A digest of the protocol: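 Using a HeLa line with an ESRE-driven beta-lactamase gene, agonist activity was measured by FRET substrate fluorescence (460 and 530 nm emission) after cells were treated with compounds for 5 hr at 37 C and 5% CO2.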
Assay [5] can be described thus: qHTS assay to identify small molecule agonists of the endoplasmic reticulum stress response signaling pathway - cell viability counter screen (AID 1159517; calls by dose curve;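 note: HeLa cells carrying an ER stress response element beta-lactamase reporter; nearly all actives have a fitted effect of over 50% in size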). The gist of the method: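 ESRE-bla HeLa cells (1,500/well) were plated overnight at 37 C and exposed to compounds for 5 hr. After the 2 hr beta-lactamase substrate read, CellTiter-Glo went into the same wells, and luminescence was read after 30 min at room temperature.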

Assay [6] can be described thus: qHTS assay to identify small molecule antagonists of the retinoid-related orphan receptor gamma (ROR-gamma) signaling pathway - cell viability counter screen (AID 1159520). Note: nearly all actives have a fitted effect of over 50% in size. The gist of the method:
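Cytotoxicity was read from cellular ATP (CellTiter-Glo luminescence) after 16 hr at 37 C with 1 uM doxycycline induction. The inducer was added 2 hr after compound transfer to Tet-on ROR gamma CHO cells.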

Assay [7] addresses Nuclear receptor ROR-gamma (Homo sapiens) (UniProt P51449). The experiment in a line: qHTS assay to identify small molecule antagonists of the retinoid-related orphan receptor gamma (ROR-gamma) signaling pathway (AID 1159521; note: nearly all actives have a fitted effect of over 50% in size; note: potency is the fitted concentration of half-maximal effect). The gist of the method:
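Tet-on RORγ CHO cells carrying a ROR response element–luciferase reporter were pretreated with compounds for 2 h, then induced with 1 uM (final) doxycycline hyclate for 16 h at 37 C. Antagonism was read as decreased ONE-Glo luminescence.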

A short description of assay [8]: qHTS assay to identify small molecule agonists of the AP-1 signaling pathway - cell viability counter screen (AID 1159525; calls by dose curve; note: nearly all actives have a fitted effect of over 55% in size). A digest of the protocol:
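Intracellular ATP by Cell Titer Glo luminescence (30 min, RT) in the same ME-180 AP-1-bla wells after the 5 h compound exposure at 37 °C. Normalised to tetra n-octyl ammonium bromide and DMSO controls.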

Assay [9] has as its target Retinoic acid receptor RXR-alpha (Homo sapiens) (UniProt P19793). The experiment in a line: qHTS assay to identify small molecule agonists of the RXR signaling pathway (AID 1159527; calls by dose curve; note: nearly all actives have a fitted effect of over 35% in size). A digest of the protocol: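 GeneBLAzer RXR-alpha-UAS-bla HEK 293T cells in medium with 2% charcoal-stripped FBS, pre-incubated 5 hr at 37 C, then exposed to compounds 16 hr. Beta-lactamase reporter read by FRET substrate, 2 hr room temperature, 460/530 nm emission.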

Assay [10] is described as follows: qHTS assay to identify small molecule agonists of the RXR signaling pathway - cell viability counter screen (AID 1159529). Note: nearly all actives have a fitted effect of over 50% in size. Note: potency is the fitted concentration of half-maximal effect. A digest of the protocol: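 RXR-alpha-UAS-bla HEK 293T cells in medium with 2% charcoal-stripped FBS were preincubated 5 hr, then exposed to compounds for 16 hr at 37 C. Viability was read as CellTiter-Glo luminescence after 30 min at room temperature.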

Assay [11] in a line: qHTS assay to identify small molecule antagonists of the vitamin D receptor (VDR) signaling pathway - cell viability counter screen (AID 743225). Note: nearly all actives have a fitted effect of over 50% in size. A digest of the protocol:
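VDR-bla HEK 293T cells, 4 h pre-incubation at 37C, then compound plus 1-alpha,25-dihydroxyvitamin D3 (3 nM final) for 16 h. After the beta-lactamase FRET read, CellTiter-Glo was added to the same wells; luminescence after 30 min at room temperature.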

Assay [12] can be described thus: qHTS assay to identify small molecule agonists of the AP-1 signaling pathway (AID 1159526; calls by dose curve).
Assay [13] in a line: qHTS assay to identify small molecule agonists of the retinoic acid receptor (RAR) signaling pathway (AID 1159553). Note: potency is the fitted concentration of half-maximal effect. Conditions: C3RL4 RARE luciferase reporter, agonist, 6 h; activation: at 73.3 µM (top of the series) unless noted. The gist of the method:
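Quantitative high-throughput format: the Tox21 10K library was tested on C3RL4 RARE-luciferase cells for 6 hr at 37 C and 5% CO2, with luminescence measured after a 30 min room-temperature reagent step.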

A short description of assay [14]: qHTS assay to identify small molecule antagonists of the estrogen related receptor (ERR) signaling pathway (AID 1224819). A digest of the protocol: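 ERR reporter cell line (NTP) plated at 2,000 cells/well, settled 6 h at 37C/5% CO2, then exposed to LOPAC compounds for 18 h at 37C. One-Glo luciferase luminescence read after 30 min at room temperature.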
The nature of assay [15]: qHTS assay to identify small molecule agonists of the estrogen related receptor (ERR) signaling pathway (AID 1224820). A digest of the protocol: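 After 6 h plating (2,000 cells/well) and 18 h compound treatment at 37 C, ERR cells were lysed with One-Glo and luminescence read after 30 min at room temperature.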
Assay [16] deals with estrogen-related receptor alpha (ERRalpha) with PGC-1alpha coactivator, human. The experiment in a line: qHTS assay to identify small molecule antagonists of the estrogen related receptor signaling pathway with the pleiotropic PPARgamma coactivator (PGC) (AID 1224821; calls by dose curve). A digest of the protocol:
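Luminescence from One-Glo luciferase reagent (30 min, room temperature) measured after 18 h compound treatment at 37 °C. Cells carry the PGC/ERR reporter and were seeded 6 h prior to dosing.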

The nature of assay [17]: qHTS assay to identify small molecule antagonists of the retinoid acid receptor (RAR) signaling pathway - cell viability counter screen (AID 1159551). Note: nearly all actives have a fitted effect of over 35% in size. A digest of the protocol: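 ATP-based viability, C3RL4 cells, 6 h at 37 C with 1 uM final retinol co-added after compound; luminescence read 30 min post CellTiter-Glo, RT.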
Assay [18] in a line: qHTS assay to identify small molecule antagonists of the retinoic acid receptor (RAR) signaling pathway (AID 1159552; note: nearly all actives have a fitted effect of over 50% in size; note: potency is the fitted concentration of half-maximal effect). A digest of the protocol:
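RARE-luc C3RL4 cells; cpds + 1 uM (final) retinol, 6 hr, 37 C/5% CO2; luciferase reagent, 30 min RT, luminescence readout. Inhibitors of retinol-driven signal scored.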

Retinoic acid receptor RXR-alpha (Homo sapiens), sequence (P19793 whole entry, looked up): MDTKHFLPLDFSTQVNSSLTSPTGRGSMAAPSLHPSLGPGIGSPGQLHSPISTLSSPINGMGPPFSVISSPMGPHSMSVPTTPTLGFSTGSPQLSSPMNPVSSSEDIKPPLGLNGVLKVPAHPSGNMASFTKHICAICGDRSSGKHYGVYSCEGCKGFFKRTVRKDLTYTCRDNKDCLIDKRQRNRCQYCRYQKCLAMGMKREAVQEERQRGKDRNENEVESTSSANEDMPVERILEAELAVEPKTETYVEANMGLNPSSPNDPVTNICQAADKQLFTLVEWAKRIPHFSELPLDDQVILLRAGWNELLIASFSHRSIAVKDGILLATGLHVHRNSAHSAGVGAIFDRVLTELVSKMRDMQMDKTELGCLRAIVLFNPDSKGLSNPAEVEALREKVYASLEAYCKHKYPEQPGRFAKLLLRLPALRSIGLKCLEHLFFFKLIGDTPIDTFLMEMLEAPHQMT

`CCCCCc1cc(O)cc(O)c1`: the Potency entry in [1], in assay [3], in assay [5], in assay [6], in assay [7] and in assay [8] was “inactive” in each case. The Potency result in assay [9] and in assay [10] was “inactive” in each case. The outcome in assay [2] and in [4] was inactive.

Turning to `C=C(C)[C@H]1Cc2c(ccc3c2O[C@@H]2COc4cc(OC)c(OC)cc4[C@@H]2C3=O)O1`, the Potency entry in assay [11], in [3], in assay [5], in [6], in assay [8] and in assay [10] was “inactive” each time. For the same compound, the Potency result in [13] and in [15] was “inactive” throughout. Further, the compound was called inactive in assay [2], in [4] and in assay [12]. Further, the Potency in [7] was 34.8 nM (active) and 770 nM (active) and 10.6 nM (active); in assay [14] it was 0.081 µM (active); in assay [16], 0.0361 µM (active).

As to `CCCCCCCCC(=O)NCc1ccc(O)c(OC)c1`, the Potency entry in assay [1], in [11], in assay [3], in [5], in assay [6] and in assay [7] was “inactive” throughout. The Potency result in assay [8], in [10], in assay [17] and in assay [18] was “inactive” each time. In addition, the outcome in assay [2] and in assay [12] was inactive.

Turning to `CCc1cccc(CC)c1N(COC)C(=O)CCl`, the Potency entry in [1], in assay [11], in [3], in [5], in assay [6] and in assay [8] was “inactive” throughout. Besides, the Potency entry in assay [10] and in [17] was “inactive” in each case. Further, the compound was classed as inactive in assay [2] and in [12].

For `CCC(CC)Nc1c([N+](=O)[O-])cc(C)c(C)c1[N+](=O)[O-]`, the Potency entry in [1], in assay [11], in assay [3], in [5], in assay [6] and in assay [7] was “inactive” each time. Besides, the Potency result in [8] and in assay [17] was “inactive” throughout. Moreover, the call in [2] was inactive.

`Cc1ccc(N)c(N)c1`: the Potency entry in assay [1], in assay [11], in [5], in assay [6], in assay [7] and in assay [8] was “inactive” in each case. The Potency entry in [10], in assay [17] and in assay [18] was “inactive” throughout. The compound was called inactive in assay [2], in [4] and in assay [12]. Moreover, the Potency in assay [13] is 1.54 µM (active) and 1.22 µM (active).

Take `N#Cc1cc(Br)c(O)c(Br)c1`: the Potency result in assay [1], in [5], in assay [6], in [8], in assay [9] and in assay [17] was “inactive” each time. The Potency result in assay [18] and in [13] was “inactive” in each case. For the same compound, the result in [2], in assay [4] and in [12] was inactive. Further, the Potency in [7] is 27.3 µM (active) and 37.1 µM (active); in assay [10] it was 11 µM (active) and 13.3 µM (active).

Turning to `C[C@]12CCC(=O)C[C@@H]1CC[C@@H]1[C@@H]2CC[C@]2(C)[C@@H](O)CC[C@@H]12`, the Potency entry in assay [1], in [11], in assay [3], in [5], in [6] and in assay [8] was “inactive” in each case. Besides, the Potency entry in assay [10] and in assay [13] was “inactive” each time. For the same compound, the compound was classed as inactive in assay [2] and in assay [4]. In assay [18], the Potency is 42.7 µM (active) and inactive.

As for `Cc1ccc2c(c1N)C(=O)c1ccccc1C2=O`, the Potency result in assay [1], in assay [11], in assay [3], in [5], in assay [6] and in assay [7] was “inactive” in each case. Moreover, the Potency result in assay [8], in assay [9], in assay [10], in [17] and in [18] was “inactive” in each case. Further, the result in assay [2] and in assay [12] was inactive. In addition, in assay [13], the Potency is 1.7 µM (active) and 1.93 µM (active).

For the compound `O=[N+]([O-])c1ccc(O)c([N+](=O)[O-])c1`, the Potency result in assay [1], in [5], in assay [6], in assay [8], in [18] and in assay [13] was “inactive” each time. Besides, the call in [2], in assay [4] and in [12] was inactive. For the same compound, the Potency is 17.3 µM (active) and 17.2 µM (active) in [7]; 12.3 µM (active) in assay [10].
